# WRN helicase inh = qHTS for Inhibitors of WRN Helicase; Potency, µM (doses to about 114 µM), for inactives: at the top dose activity change, negative = inhibition, usual class: inhibitors; Bifunctional 3'-5' exonuclease/ATP-dependent helicase WRN (Homo sapiens), Q14191; WRN helicase unwinding, fluorescent forked duplex, kinetic; 360,000 tested, 0.46% active; further: potency means the concentration at half of the fitted maximal effect; on the % scale 0 is the no-effect control and ±100 the full control effect; nearly all actives have a fitted effect of over 55% in size
#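 Enzyme (20 nM final) and test compound sit together 15 min at room temperature before substrate addition. Substrate is a single-forked duplex oligonucleotide (100 nM) labelled with fluorophore and quencher, with 2 mM ATP; helicase unwinding raises red fluorescence, read kinetically.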
# Pol beta inh = qHTS Assay for Inhibitors of DNA Polymerase Beta; P06746; Pol beta primer extension/strand displacement, fluorescence kinetic; Potency, µM (top dose mostly 114 µM), without a hit: top-dose activity change, negative = inhibition, hits mostly inhibitors; 340,000 tested, 1.3% active; AID 485314, 2010; further: potency means the concentration at half of the fitted maximal effect; on the % scale 0 is the no-effect control and ±100 the full control effect
#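 Reaction started by 50 nM substrate onto compound-treated Pol beta (10 nM, 15 min preincubation, room temperature); plates read at 0 min and 10 min. Normalized concentration-effect data fitted by four-parameter Hill equation.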
# PI5P4Ka inh = qHTS for Inhibitors of phosphatidylinositol 5-phosphate 4-kinase (PI5P4K). Phosphatidylinositol 5-phosphate 4-kinase type-2 alpha (Homo sapiens), P48426. PI5P4Kalpha enzyme, ADP-Glo luminescence, 60 min; active compounds read low. max response, %. 330,000 tested, 1.2% active; active means max response of -50% or lower; inconclusive means between -30% and -50%; inactive means -30% or higher; further: value at the top dose of about 77 µM; on the % scale 0 is the no-effect control and ±100 the full control effect
#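 PI5P4Kalpha ADP-Glo assay; 5 microM ATP final; 60 min RT reaction; HEPES pH 7.4/EGTA/CHAPS, 5% DMSO; controls lacking substrate or enzyme; luminescent end-point.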
# POLI inh = qHTS for Inhibitors of Polymerase Iota; Pol iota fluorescent replication assay, 10 min; Potency, µM (top dose mostly 115 µM), for the others: at the top dose activity, negative = inhibition, usual class: inhibitors; 390,000 tested, 1% active; AID 588590, 2011; further: potency means the concentration at half of the fitted maximal effect
# Target sequence (Q9UNA4 whole entry, looked up): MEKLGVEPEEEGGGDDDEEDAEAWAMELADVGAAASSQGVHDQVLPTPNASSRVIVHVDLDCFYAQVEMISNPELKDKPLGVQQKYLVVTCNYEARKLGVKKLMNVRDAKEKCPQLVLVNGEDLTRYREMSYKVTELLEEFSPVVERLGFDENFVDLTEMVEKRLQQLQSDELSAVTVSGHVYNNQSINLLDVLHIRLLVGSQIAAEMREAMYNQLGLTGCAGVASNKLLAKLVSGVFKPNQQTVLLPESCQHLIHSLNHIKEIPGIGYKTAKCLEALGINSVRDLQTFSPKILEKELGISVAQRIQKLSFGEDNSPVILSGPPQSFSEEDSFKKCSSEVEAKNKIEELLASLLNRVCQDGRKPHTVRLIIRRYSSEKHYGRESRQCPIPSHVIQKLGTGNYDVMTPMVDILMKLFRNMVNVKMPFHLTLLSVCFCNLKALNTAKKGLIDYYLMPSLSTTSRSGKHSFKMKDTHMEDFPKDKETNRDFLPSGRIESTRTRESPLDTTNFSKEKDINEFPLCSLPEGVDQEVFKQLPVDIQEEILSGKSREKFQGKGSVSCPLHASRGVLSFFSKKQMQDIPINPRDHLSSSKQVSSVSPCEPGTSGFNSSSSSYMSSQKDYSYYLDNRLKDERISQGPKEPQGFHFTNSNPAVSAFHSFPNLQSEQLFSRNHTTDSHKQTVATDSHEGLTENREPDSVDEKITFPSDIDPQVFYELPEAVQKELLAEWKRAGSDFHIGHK
#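 Pol iota at 10 nM preincubated 15 min with compounds at room temperature; reaction started with fluorescent substrate, 50 nM final. Fluorescence read kinetically at 0 and 10 min; buffer-only wells as negative control.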
# Pol eta inh-1 = qHTS for Inhibitors of Polymerase Eta; DNA polymerase eta (Homo sapiens), Q9Y253; recombinant Pol eta, fluorescent DNA replication assay; Potency, µM (series often up to 114 µM), without a hit: at the top dose activity change, negative = inhibition, usual class: inhibitors; AID 588591, 2011; 390,000 tested, 1.2% active; further: potency means the concentration at half of the fitted maximal effect; on the % scale 0 is the no-effect control and ±100 the full control effect
#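 Pol eta at 10 nM preincubated with compounds 15 min at room temperature; reaction started with fluorescent substrate (50 nM final) and read kinetically at 0 and 10 min.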
# Pol kappa inh-1 = qHTS for Inhibitors of Polymerase Kappa; AID 588579, 2011; 400,000 tested, 0.53% active; purified Pol kappa, fluorescent DNA synthesis assay, 10 min; Potency, µM (doses to about 107 µM), for inactives: top-dose activity, negative = inhibition, usual class: inhibitors; further: potency means the concentration at half of the fitted maximal effect; on the % scale 0 is the no-effect control and ±100 the full control effect
#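 Fluorescent qHTS in 1536-well format: enzyme (10 nM) and compound sat 15 min at room temperature before 50 nM substrate (final) was added. Signal taken at 0 and 10 min; no-enzyme buffer wells were negative controls.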
# GALK confirm = Confirmation Assay for Inhibitors of Human Galactokinase (GALK) | shares compounds with Pol eta inh-1 | purified GALK, Kinase-Glo ATP depletion luminescence | Potency, µM (series often up to 115 µM), for the others: top-dose activity, negative = inhibition, most hits filed as inhibitors | 150 tested, 70% active | AID 2015, 2009
# Redox cycling = Confirmatory Assay for Inhibitors of Human Galactokinase (GALK): Phenol-HRP redox assay counterscreen | shares compounds with Pol eta inh-1 | Phenol red-HRP H2O2 redox cycling, absorbance 600 nm | Potency, µM (doses to about 115 µM), for inactives: at the top dose activity change, negative = H2O2 signal, most hits filed as inhibitors | 150 tested, 40% active
# HEK293 tox = Secondary Assay for Inhibitors of Human Galactokinase (GALK): HEK-293 Cell Viability Assay; shares compounds with Pol eta inh-1; HEK-293 viability, ATP luminescence (CellTiter-Glo), 24/48 h; Potency, µM (highest dose often 46.1 µM), for the others: top-dose activity change, negative = cytotoxicity, most hits filed as inhibitors; 170 tested, 10% active; further: potency means the concentration at half of the fitted maximal effect; on the % scale 0 is the no-effect control and ±100 the full control effect
# Pol kappa inh-2 = qHTS for Inhibitors of Polymerase Kappa: Confirmatory Assay for Cherry-picked Compounds | shares compounds with Pol eta inh-1 | purified Pol-kappa, fluorescent strand-displacement substrate | Potency, µM, actives largely listed as inhibitors | 920 tested, 76% active | AID 720501, 2013; further: potency means the concentration at half of the fitted maximal effect
# Pol eta inh-2 = qHTS for Inhibitors of Polymerase Eta: Confirmatory Assay for Cherry-picked Compounds. shares compounds with Pol eta inh-1. Pol eta primer extension, TAMRA/BHQ fluorescence, 10 min. Potency, µM, usual class: inhibitors. 2,600 tested, 64% active. AID 720502, 2013; further: potency means the concentration at half of the fitted maximal effect
# * = called active by the depositor; ? = inconclusive; . = not tested or not shown; [ ] = remark or other dose. This is a sample that favours compounds with a hit; in the whole collection about 2.8% have one here. Unless noted, the call rests on the fitted dose curve; in most records, active means well fitted curve in the direction sought with a large enough effect; inconclusive means small, poorly fitted or top-dose-only effect, or another doubt; inactive means no such curve, though single readings can be large; an effect the other way counts as inactive or inconclusive.
SMILES,WRN helicase inh,Pol beta inh,PI5P4Ka inh,POLI inh,Pol eta inh-1,Pol kappa inh-1,Pol eta inh-2,others
COCCN1C=C2C(=O)C(C)(OC(=O)CCC(=O)OC)C(=O)C=C2C=C1C1CC1 (stereo unspecified),10%,21%,1,47%,-3%,-11%,.,
Cc1cccc(N2CC34C=CC(O3)C(C(=O)O)C4C2=O)c1 (stereo unspecified),-2%,1%,-2,-6%,6%,-10%,.,
O=C(c1ccc(COc2ccc(F)cc2)o1)n1cccn1,-1%,12%,1,-6%,12%,3%,.,
C[C@@H]1CN([C@@H](C)CO)C(=O)c2cc(Br)cnc2O[C@H]1CN(C)S(=O)(=O)c1cccs1,-4%,.,2,.,-11%,.,.,
O=C1NC(=S)S/C1=C\c1cc(Cl)ccc1Cl,?,.,-62*,?,40µM*,-7%,.,Pol kappa inh-2=?
CCOc1ccc(NS(=O)(=O)c2ccc3[nH]cc(C(=O)NCc4ccco4)c(=O)c3c2)cc1,.,22µM*,.,?,79µM*,-19%,.,Pol kappa inh-2=?
NS(=O)(=O)c1ccc(Sc2nc3ccccc3s2)c([N+](=O)[O-])c1,-12%,-7%,-15,14%,-27%,-1%,.,
CCCCN1Cc2c(nc3cc(-c4ccco4)[nH]n3c2=O)C1=O,-11%,25µM*,?,?,?,?,30*,
O=C(CCN1C(=O)/C(=C/c2ccc3c(c2)OCO3)SC1=S)Nc1cccc(C(=O)O)c1,-15%[11.6 µM],14%,-4,188%,?,-9%,.,Pol kappa inh-2=?
COc1ccc(NC(=O)/C(C#N)=C\c2ccc(-c3cc(C(=O)O)ccc3C)o2)cc1,?,22µM*,?,?,20µM*,?,43*,Pol kappa inh-2=47*
O=C(c1ccc2c(c1)N(Cc1cccc(F)c1)C(=O)c1ccccc1S2)N1CCCC1,.,40µM*,.,79µM*,79µM*,2%[60.1 µM],?,Pol kappa inh-2=?
CSc1nnc(-c2ccco2)c(-c2ccco2)n1,?,8.9µM*,?,?,11µM*,?,?,
CC(/C=C1\SC(=S)N(NS(=O)(=O)c2ccc(C)cc2)C1=O)=C\c1ccccc1,?,40µM*,?,?,40µM*,-14%,?,
O=C(CSc1nc2cc(Cl)ccc2s1)c1ccco1,-9%,-1%,.,62%,-7%,-21%,.,
COc1ccc(OCC(=O)Nc2ccc3c(c2)nc(CCN2CCOCC2)n3C)cc1,3%,21%,.,15%,-7%,-5%,.,
CCc1ccccc1N1CSC2=C(C#N)C(c3cc(OC)c(OC)cc3OC)CC(=O)N2C1 (stereo unspecified),-7%,-12%,?,-8%,-4%,-3%,.,
O=C(CCS(=O)(=O)c1ccc(Br)cc1)Nc1ccc(Cl)c(C(F)(F)F)c1,.,4%,.,23%,?,-25%,?,Pol kappa inh-2=19*
CCOC(=O)c1c(C)c(C(=O)NCc2ccc(Cl)cc2)c(C)n1C,.,4%,.,32%,-15%,-5%,.,
COc1ccc(N=C2S/C(=C\c3ccc(OC(C)C(=O)O)c(OC)c3)C(=O)N2CCc2c[nH]c3ccccc23)cc1 (stereo unspecified),-12%,35µM*,-54*,?,32µM*,?,.,GALK confirm=42µM*;Redox cycling=-5%;HEK293 tox=10%
CCOC(=O)c1c(NC(=O)c2ccc(OCC)c(Br)c2)sc2c1CCCC2,.,35%,.,15%,-7%,-6%,.,
O=C(O)c1cc(S(=O)(=O)N2CCN(S(=O)(=O)c3ccc4ccccc4c3)CC2)ccc1Br,-11%[11.6 µM],.,-24,?,18µM*,-36%,48*,Pol kappa inh-2=17*
CCS(=O)(=O)c1ccc(C=NNc2nc3ccccc3o2)cc1,-12%,.,-5,8%,-8%,-9%,.,
CC(Cc1c[nH]c2ccccc12)C(=O)NCc1ccco1 (stereo unspecified),-17%,32µM*,0,?,20µM*,?,30*,Pol kappa inh-2=42*
CC(=O)CCc1c(C)nc2ccc(C(=O)O)cc2c1Cl,-9%[11.6 µM],?,2,?,20µM*,-51%,30*,
O=C(O)C1CCC(C(=O)O)SS1 (stereo unspecified),1%,.,0,51%,-12%,3%,.,
SMILES,WRN helicase inh,Pol beta inh,PI5P4Ka inh,POLI inh,Pol eta inh-1,Pol kappa inh-1,Pol eta inh-2,others
O=C(Nc1ccc(O)cc1)c1ccc2c(c1)C(=O)N(N1C(=O)c3ccccc3C1=O)C2=O,-13%,?,-3,-20%,2%,-14%,.,
CC1=NN(c2ccc(C(=O)O)cc2)C(=O)/C1=C/c1ccc(-c2ccccc2F)o1,.,-1%,.,.,.,.,.,
O=C(O)c1cccc(-n2cccc2/C=C\[N+](=O)[O-])c1,?,?,-23,?,20µM*,50µM*,60*,
Cn1cc(-c2cc3n(n2)CCC(=O)N3CCCC(=O)NCc2ccccc2)c2ccccc21,.,0%,.,-10%,7%,-14%[60.1 µM],.,
CC1CCN(S(=O)(=O)c2ccc3c(c2)oc(=O)n3CC(=O)NCc2ccc(F)cc2)CC1,.,0%,.,12%,-8%,-17%,.,
Cc1ccccc1N1C(S)=C(C#N)C(=O)NC1c1ccco1 (stereo unspecified),-8%[11.6 µM],28µM*,-53*,22µM*,28µM*,-44%,?,
Cc1ccc(-n2[nH]c(C)c(/C=N/Nc3ccc([N+](=O)[O-])cc3[N+](=O)[O-])c2=O)cc1C,?,-9%,?,?,20µM*,-21%,?,

# Compound activity as filed in PubChem BioAssay.
